PrPC TRFRET: cell surface PrPC inhibition, primary TR-FRET screen; AID 720596; P04156; TR-FRET read-out; 0.43% of 370,000 active; inhibition, % at 13.8 µM; in the data active = inhibition above about 24%; note: 0% = median of the test wells and 100% = reference compound wells
GDH-TPI counter: inhibits GDH-TPI coupling enzymes, artifact for Mtb FBA screen. AID 588335. 1.2% of 360,000 active. GDH-TPI coupled enzyme counterscreen, NADH absorbance. inhibition, % at 4.8 µM; in the data active = inhibition above about 30%;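 note: 0% = DMSO wells and 100% = wells lacking the enzyme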
PrP UTR inh: suppresses PrP 5' UTR mRNA reporter expression; cell-based PrP 5' UTR mRNA reporter, plate reader; inhibition, % (test concentration not listed); 0.35% of 340,000 active; AID 488862; in the data active = inhibition above about 52%; note: 0 = median of the neutral control wells
Y pestis TopoI: blocks Yersinia pestis topoisomerase I activity. Y. pestis Topo-I cleavage product accumulation, plate reader. 0.064% of 360,000 active. activity, % at 10 µM. AID 504884; in the data active = activity above about 50%, passing the limit was not always enough
Mtb FBA inh: inhibits M. tuberculosis FBA enzyme | purified M. tuberculosis FBA, fluorescence read-out | 2.3% of 360,000 active | P9WQA3 | inhibition, % at 1 µM; in the data active = inhibition above about 27%;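 note: 0% = vehicle and 100% = reference inhibitor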
Target sequence (P9WQA3 whole entry, looked up): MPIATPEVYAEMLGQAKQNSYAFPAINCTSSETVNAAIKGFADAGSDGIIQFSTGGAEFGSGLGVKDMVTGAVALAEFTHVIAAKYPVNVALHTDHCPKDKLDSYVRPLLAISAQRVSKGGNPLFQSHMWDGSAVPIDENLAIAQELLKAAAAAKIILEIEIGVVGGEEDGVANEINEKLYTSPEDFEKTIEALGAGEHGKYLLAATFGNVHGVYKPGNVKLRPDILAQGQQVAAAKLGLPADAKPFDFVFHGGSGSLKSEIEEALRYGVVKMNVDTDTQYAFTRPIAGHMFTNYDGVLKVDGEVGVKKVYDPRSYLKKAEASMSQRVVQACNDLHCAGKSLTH
Mtb hypoxia inh: Mtb hypoxia fluorescent reporter inhibition; M. tuberculosis hypoxia-regulated fluorescent reporter, fluorescence; fluorescence inhibition, % (test concentration not listed); 0.1% of 300,000 active; AID 1159583; in the data active = fluorescence inhibition mostly above about 23%, no sharp cut-off; inactive = mostly below about 17%
PrP 5UTR single: prion 5' UTR mRNA inhibition, cherry-pick retest. cell-based prion protein 5' UTR reporter, plate reader. inhibition, % at 2.5 µM. shares compounds with PrP UTR inh. 48% of 1,100 active; in the data active = inhibition above about 54%
* hit, by the source's call; / = no result given; ! = not confirmed by another sample. A selection: hits, their analogues and other compounds. The true share with any hit is near 3.8%.

SMILES | PrPC TRFRET | GDH-TPI counter | PrP UTR inh | Y pestis TopoI | Mtb FBA inh | Mtb hypoxia inh | PrP 5UTR single
CC1CCCC=CC2CC(OC(=O)CN(C)C)CC2C(O)C=CC(=O)O1 (stereo unspecified) | 90.3* | 0.0 | 80.6* | 7.4 | -0.4 | / | 90.3*
Cc1ccc(C(=O)O/N=C(\N)c2ccccn2)c(Cl)c1 | -4.6 | -8.9 | 80.7* | 5.9 | 1.1 | 6.3 | 93.6*
COc1ccc(C=NNC(=O)c2cccc(Br)c2)cc1CSc1ccccn1 | / | / | / | / | / | -3.8 | /
Cc1ccc(C(=O)O/N=C(\N)c2ccccc2)c(Cl)c1 | -10.0 | 1.5 | 56.2* | -6.3 | 0.9 | 1.3 | 54.7*
COCCNC(=O)Nc1ccc2nc(-c3cccs3)c(-c3cccs3)nc2c1 | -18.4 | 14.9 | -15.2 | -13.0 | 5.9 | / | /
CCC(CO)Nc1ncnc2c1cnn2-c1ccc(Cl)cc1 (stereo unspecified) | 0.6 | 1.9 | -34.9 | 4.7 | 10.7 | 8.4 | /
COc1ccc(C(C(=O)NC(C)(C)C)N(C(=O)CCC(=O)Nc2cc(C)on2)c2cccc(F)c2)cc1 (stereo unspecified) | 0.4 | -7.8 | -9.8 | 13.6 | 0.0 | 12.1 | /
COc1ccc(C=NNc2ccccc2C(=O)O)cc1Cn1cc([N+](=O)[O-])cn1 | / | / | / | / | / | -16.4 | /
Cc1cc(C)cc(N(CC(=O)N2CCn3c2nc2ccccc23)S(=O)(=O)c2c(C)noc2C)c1 | 4.6 | 9.1 | 67.2* | -0.5 | 5.5 | / | -3.0
O=C(c1cc2c(s1)CCCC2)N1CCN(S(=O)(=O)c2ccccc2C(F)(F)F)CC1 | -2.0 | 0.7 | 2.9 | 57.8* | -3.1 | 1.9 | /
COc1ccc(NC(=O)COC(=O)Cc2c[nH]c3ccccc23)cc1OC | 7.0 | -0.6 | 68.4* | -1.9 | 1.0 | 4.9 | -24.1
CCN(CC)CCNC(=O)c1ccc(NC(=O)/C=C/c2cc(OC)c(OC)c(OC)c2)cc1 | -9.6 | 36.5* | -28.5 | -8.5 | 3.7 | 5.9 | /
COc1ccc2oc(=O)c(C(C)=NNC(=O)c3ccncc3)cc2c1 | / | / | / | / | / | 1.5 | /
N#Cc1c(N)n(C2CCCCC2)c2nc3ccccc3nc12 | -5.7 | 13.9 | -16.9 | 16.5 | 117.5* | / | /
CCc1ccc(O)c(N=Cc2cccc(C)c2O)c1 | 1.5 | 2.5 | -26.3 | -11.3 | -1.2 | 1.3 | /
BrC(=C\c1ccccc1)/C=N/N1CCN(Cc2ccccc2)CC1 | 3.4 | 8.6 | -16.3 | 29.7 | -3.1 | / | /
COc1ccccc1NC(=O)CSc1nc2c(oc3ccccc32)c(=O)n1C | 3.4 | -0.8 | -6.8 | -4.3 | 1.7 | 4.4 | /
COc1ccc(CNC(=S)NN=C(C)c2ccccc2)cc1 | / | / | / | / | / | 2.5 | /
CCCN1CCC(=O)N(C(COc2ccccc2)CC(C)C)CC1 (stereo unspecified) | / | / | / | / | / | 7.1 | /
Cc1ccccc1Nc1ccc([N+](=O)[O-])cn1 | -27.2 | 30.2 | -16.5 | -4.8 | -3.1 | 6.0 | /
COc1ccc(OC)c(-c2nnc3n2N=C(c2ccc(OC)c(OC4CCOC4)c2)CS3)c1 (stereo unspecified) | 17.0 | 26.6 | 71.7* | 7.7 | 5.1 | -1.2 | 81.2*
COc1ccc(OC)c(NS(=O)(=O)c2ccc(N3CCCC3=O)cc2)c1 | 10.5 | 2.2 | 59.6* | -3.3 | 9.0 | / | 90.0*
O=C(C1CC(=O)N(c2ccc3c(c2)OCCO3)C1)N1CCN(Cc2ccccc2F)CC1 (stereo unspecified) | 7.5 | 4.6 | 85.7* | 10.3 | -1.0 | 15.6 | -8.8
CCN1C(=O)[C@H]2[C@H]3CN=C(SCC4CC4)N3[C@@](Cc3ccccc3)(C(=O)OC)[C@H]2C1=O | -7.9 | 0.0 | 64.4* | 21.3 | 1.1 | -4.8 | -1.1
CC(C)(C)C1C/C(=C/c2ccccn2)C(=O)/C(=C/c2ccccn2)C1 (stereo unspecified) | / | 2.9 | 91.6* | 21.7 | -6.2 | / | 97.0*
CC1CCN(c2nc(/C=C/c3ccccc3)nc3ccccc23)CC1 | -1.2 | 7.9 | -12.2 | -1.5 | 1.9 | 9.8 | /
CN1CCN(N=Cc2ccc(OCc3ccccc3)cc2)CC1 | / | / | / | / | / | 4.7 | /
O=C1C=C(c2ccc(O)cc2)C[C@@H](c2ccc3c(c2)OCO3)C1 | -13.9 | 12.6 | 67.2* | 19.6 | 3.0 | / | 1.6
Cc1nn(Cc2ccc(C(=O)NN=Cc3ccncc3)o2)c(C)c1Cl | / | / | / | / | / | 0.1 | /

Screens from PubChem.
